From PubChem
Shown is part of a subset that was picked to be rich in hits.
HTT aggregate: reduces HttQ103-GFP aggregates in PC12 cells | PC12 HttQ103-GFP aggregates, Acumen cytometry, 40 h | Potency, µM (highest dose often 46.1 µM), for the others: at the top dose activity change, negative = inhibition, most hits filed as inhibitors | AID 1688 | 220,000 compounds, 1.1% hits; note: potency is the fitted concentration of half-maximal effect; % is set by controls: 0 for no effect and ±100 for the full control effect; nearly all actives have a fitted effect of over 60% in size
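Quantitative HTS on tebufenozide-induced (100 nM) PC12 cells stably expressing polyQ103 Huntingtin exon 1–GFP. Reduction of bright GFP aggregates, detected by laser scanning cytometry after lysis, identified actives across the titration.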
HTT cytoprotect: Huntington cell model cytoprotection by ATP luminescence; AID 1471; PC12 HTT-Q103 induced, cytoprotection, ATP luminescence, 40 h; 230,000 compounds, 0.14% hits; Potency, µM (series often up to 56.4 µM), for inactives: cytoprotection (ATP increase), most hits filed as activators; note: potency is the fitted concentration of half-maximal effect; % of control where 0% means no effect; nearly all actives have a fitted effect of over 45% in size
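Compounds were screened for protection of PC12 cells against cell death after tebufenozide induction (100 nM final) of mutant Huntingtin exon 1 (Q103) fused to GFP.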
PNC assembly inh: perinucleolar compartment assembly inhibition; PC3M PTB-GFP, PNC prevalence imaging, 16 h; active compounds read low; activity change (PNC), negative = inhibition, % at 10 µM; 140,000 compounds, 3.1% hits; AID 2417;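 active = readout at or below -70, meaning at least 70% loss of cells showing the perinucleolar compartment, a nuclear body marking cancer cells; inconclusive = readout between -30 and a set limit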;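 note: plate controls were DMSO wells for no effect and camptothecin positive control wells for full effect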
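Compounds are pinned in duplicate onto adhered PC3M cells stably expressing GFP-tagged PTB and incubated 16 h at 37 C. Cells are then fixed, nuclei stained with Hoechst, and PNC-positive cells counted.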
* = called active by the depositor; ? = inconclusive; / = no result given; [ ] = remark or other dose. Unless noted, calls come from the whole dose curve; as a rule, active = well fitted curve in the direction sought with a large enough effect; inconclusive = small, poorly fitted or top-dose-only effect, or another doubt; inactive = no such curve, though single readings can be large; an effect the other way counts as inactive or inconclusive.

SMILES	HTT aggregate	HTT cytoprotect	PNC assembly inh
O=C(Oc1c(Br)cc([N+](=O)[O-])cc1Br)c1cccnc1	35µM*	34%[10 µM]	?
O=C(NCCc1ccccc1)c1oc2ccccc2c1COc1ccccc1	14µM*	37%[10 µM]	?
CCC(=O)N1N=C(c2c(-c3ccccc3)c3cc(Cl)ccc3[nH]c2=O)CC1c1ccco1 (configuration not stated)	?	-15%[10 µM]	-82*
O=C(c1ccc2c(c1)N(Cc1cccc(Cl)c1)C(=O)c1ccccc1S2(=O)=O)N1CCN(c2ccccn2)CC1	4%	-23%	/
CCN(CC)c1ccc(NC(=O)COc2ccc(N(C)S(=O)(=O)c3cccs3)cc2)cc1	17%	-37%	/
CC(=O)Nc1ccc(NC(=O)CNS(=O)(=O)c2ccc(C)cc2)cc1	-7%	-4%[0.074 µM]	30
CCCS(=O)(=O)c1c(S(=O)(=O)CCC)c2c(C)cccn2c1C(=O)OC	1%	-18%	-8
COCCn1c(C(=O)N(C)C)cc2c1C[C@H]1CN(C(=O)c3ccccc3)[C@@](Cc3ccc(F)cc3)(C(=O)OC)[C@@H]21	/	10%	/
CCOCCCNc1ncnc2c1[nH]c1ccccc12	10µM*	-8%	31
CC1(c2ccccc2)NC(=O)N(CC(=O)Nc2cc(S(=O)(=O)N3CCOCC3)ccc2Cl)C1=O (configuration not stated)	10%	/	/
Cc1cc(C)c(S(=O)(=O)Nc2ccc(O)c(Sc3ncn[nH]3)c2)c(C)c1	?	/	-29
COc1cc2c(cc1O)CC[C@@H]1[C@@H]2CC[C@@]2(C)[C@H](O)CC[C@H]12	/	-42%[1.9 µM]	/
NC(=O)c1ccc(-n2nnnc2Oc2ccccc2C(=O)N2CCOCC2)cc1	9%	6%[0.074 µM]	-122*
CCCc1ccc(OCc2ccc(C(=O)N3CCN(c4ccccn4)CC3)o2)c(OC)c1	18µM*	-16%[0.074 µM]	-29
CN1CCN(c2ccc(C(=O)NC3CCCCC3)cc2[N+](=O)[O-])CC1	16%	-43%	/
O=C(NC1CC1)C1=C[C@@H](c2ccc(Br)cc2)C[C@@H](OCCCCO)O1	-2%[9.22 µM]	0%[10 µM]	/
O=S(=O)(c1ccc(Cl)cc1)N1CCN(Cc2ccc(O)c3ncccc23)CC1	5µM*	/	/
CC(NC(=O)c1ccco1)C(=O)N1CCc2ccccc2C1 (configuration not stated)	0%	-15%	-19
O=C(COC(=O)/C=C/c1cccs1)Nc1nc(-c2ccccc2)cs1	11%	/	-14
Cc1ccc(S(=O)(=O)Nc2c(C)nn(C)c2C)cc1	-2%[9.22 µM]	13%	?
O=C(CSc1nc2cccnc2n1Cc1ccccc1)NCc1ccco1	-8%	6%[10 µM]	31
O=C(NCc1ccncc1)/C(=C\c1ccc(F)cc1)NC(=O)c1ccccc1	11%	6%[10 µM]	31
COc1ccc(-c2nc(CSCC(=O)NCc3ccc4c(c3)OCO4)c(C)o2)cc1OC	6%	-6%[10 µM]	-92*
Cc1ccccc1NS(=O)(=O)c1ccc(F)cc1	2%	2%	-97*
C=CCn1c(NC(=O)c2ccccc2Cl)c(C#N)c2nc3ccccc3nc21	16µM*	-45%	-9
SMILES	HTT aggregate	HTT cytoprotect	PNC assembly inh
CC1=CCC(C(C)(C)NC(=O)c2ccccc2)C/C1=N\O (configuration not stated)	/	-6%[10 µM]	/
CSc1cccc(NC(=O)CSc2nc3ccccc3o2)c1	-5%	-6%	-98*
CC(C(=O)Nc1cc([N+](=O)[O-])ccc1Cl)N1CCN(c2ccccc2O)CC1 (configuration not stated)	11%	20%[1.9 µM]	-29
Cc1ccc(-n2c(=O)c3sccc3n(Cc3cc(=O)n4ccccc4n3)c2=O)cc1F	-6%	18%[10 µM]	-6
CCN(CC)C(=O)c1ccc2c(c1[N+](=O)[O-])C(=O)c1ccccc1C2=O	15%	-14%[10 µM]	-82*
O=C(CCCSc1nc2ccccc2[nH]1)NCc1ccccc1F	-1%	6%	/
CC1=NN(C(=O)CSCc2ccccc2)C(O)(c2ccc(F)cc2)C1 (configuration not stated)	-23%	5%[10 µM]	/
Cc1ccc(/C=[N+](\[O-])c2ccc(N(C)C)cc2)c2nsnc12	11µM*	-162%	/
CC1=NC(Nc2nc(C)c3ccccc3n2)=NC(C)(C)C1	?	-9%[10 µM]	5
CC1CC(C)CN(c2ccc(C(=O)OCC(=O)NC3CCCc4ccccc43)cc2[N+](=O)[O-])C1 (configuration not stated)	19%	14%	-22
COC(=O)c1ccccc1NC(=O)CSc1nc(-c2ccco2)cc(C(F)(F)F)n1	9%	-7%[10 µM]	-82*
CCOC(=O)/C(C#N)=C1/SC(CCO)C(=O)N1c1ccccc1 (configuration not stated)	13%	-16%	?
Cc1cc2ccccn2c1C(=O)c1ccc(Cl)cc1	-23%	-51%	-105*
CN(Cc1ccccc1)C(=O)c1nc2ccccn2c1CN1CCc2sccc2C1	1%[9.22 µM]	6%[10 µM]	/
CC(C)Cn1c2c(c(O)c(C(=O)Nc3ncccc3O)c1=O)CCCC2	?	6%[10 µM]	-91*
CC1(C(=O)CSc2ncn[nH]2)CCC(=O)O1 (configuration not stated)	4%	-37%	-4
COc1ccc(NC(=O)c2sc(SC)nc2N)cc1	/	-26%[10 µM]	3
N=c1c2c(n(Cc3ccccc3)c3c1CCC3)CCC2	8.9µM*	-59%	-16
CCC(CC)NC(=O)CON=C1c2ccccc2-c2ccccc21	9%	-6%[10 µM]	-81*
CCCNC(=O)NC(=O)CSc1nc2ccccc2n1CC(C)C	-6%[9.22 µM]	6%[10 µM]	-6
COc1ccc(C2c3ccsc3CCN2C(C)=O)cc1 (configuration not stated)	1%[9.22 µM]	-2%[10 µM]	/
OC(C#CCN1CCCC1)c1ccccc1 (configuration not stated)	-8%	8%	-87*
CC(=O)N(C1=C(N2CCOCC2)C(=O)c2ccccc2C1=O)c1ccc(C(=O)O)cc1	9%[9.22 µM]	0%[10 µM]	/
NS(=O)(=O)c1ccc(N=Nc2nc3[nH]c(=O)[nH]c(=O)c3[nH]2)cc1	/	-5%[10 µM]	/
C=CCn1c(SCC(=O)Nc2sc3c(c2C#N)CCC3)nnc1C1COc2ccccc2O1 (configuration not stated)	5%	-22%	?
SMILES	HTT aggregate	HTT cytoprotect	PNC assembly inh
Cc1cc(=O)[nH]c(SCCCOc2ccc(F)cc2)n1	-5%	-36%	24
COc1ccccc1C(=O)Nc1nnc(-c2ccc(F)cc2)o1	7%	-23%	29
O=C(O)/C=C/C(=O)Nc1nccs1	15%[9.22 µM]	5%[10 µM]	/
CCC1C(=O)CC(c2ccco2)NC1c1ccco1 (configuration not stated)	8%	2%[10 µM]	-100*
COc1ccccc1-c1noc(-c2ccco2)n1	0%	-25%[10 µM]	-118*
COc1ccc(NC(=O)/C(C#N)=C\c2cc(C)n(-c3ccc(Oc4ccc([N+](=O)[O-])cn4)cc3)c2C)cc1	-10%	-19%	-5
CC1CC(C)CN(C(=S)Nc2ccc3nc4n(c(=O)c3c2)CCCCC4)C1 (configuration not stated)	-4%	21%[10 µM]	-15
c1ccc(-c2ncnc3nc4n(c23)CCC4)cc1	-4%	-12%	-26
COC1(C#CC2C=CC(OC(C)=O)C(COC(C)=O)O2)CCCCC1 (configuration not stated)	/	-96%[10 µM]	/
O=C(NCc1cccnc1)c1ccc(CN2CCc3ccccc3C2)cc1	8%	11%[10 µM]	259
Nc1nnc(N2CCc3ccccc32)s1	15%	?	50
